Experimental data: PubChem BioAssay AID1159580 (chemical genetic matrix, 2015)
Where “and” joins values, the source holds several entries; their conditions need not be identical. Identical values can stand only once. In all, about 5,500 compounds went through this assay and about 2,000 (36%) were called active. Roughly 18% stayed inconclusive and do not appear here. Cut-off read from the data, not from the text of the source: active = normalized growth mostly below about 0.91 (no sharp cut-off); inconclusive = no clear call, values can overlap the other calls; inactive = mostly above about 0.92. Some of the results follow.

Assay: chemical genetic growth profiling, strain panel (AID 1159580);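 note: tested at 20 µM; growth read once vehicle control cultures reached saturation at 30 °C; 1 = growth at the plate median or of vehicle wells; lower values mean less growth of the strain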
Conditions: S. cerevisiae deletion strains, growth OD

Measured: normalized growth

NCC(=O)c1ccccc1
inactive: locus YAL013W, strain DEP1, active compounds read low 1.02 | locus YAL021C, strain ccr4, active compounds read low 1.02 | locus YAL026C, strain drs2, active compounds read low 1.01 | locus YAL030W, strain snc1, active compounds read low 1 | locus YBL061C, strain skt5, active compounds read low 0.995 | locus YBR009C, strain hhf1, active compounds read low 0.999 | locus YBR021W, strain FUR4, active compounds read low 1.02 | locus YBR023C, strain chs3, active compounds read low 1 | locus YBR171W, strain sec66, active compounds read low 1 | locus YBR229C, strain ROT2, active compounds read low 1.01 | locus YBR231C, strain swc5, active compounds read low 0.998 | locus YBR279W, strain paf1, active compounds read low 1.01 | locus YCL011C, strain gbp2, active compounds read low 1.01 | locus YCL016C, strain dcc1, active compounds read low 1 | locus YCL029C, strain bik1, active compounds read low 0.998 | locus YCL061C, strain MRC1, active compounds read low 0.996 | locus YCL069W, strain vba3, active compounds read low 0.997 | locus YCR088W, strain abp1, active compounds read low 1 | locus YDL005C, strain med2, active compounds read low 0.984 | locus YDL035C, strain GPR1, active compounds read low 1.02 | locus YDL040C, strain nat1, active compounds read low 1 | locus YDL074C, strain BRE1, active compounds read low 1.06 | locus YDL101C, strain DUN1, active compounds read low 1.02 | locus YDL134C, strain PPH21, active compounds read low 1.02 | locus YDL185W, strain tfp1, active compounds read low 0.996 | locus YDL192W, strain arf1, active compounds read low 0.997 | locus YDR001C, strain nth1, active compounds read low 1.01 | locus YDR069C, strain doa4, active compounds read low 1.02 | locus YDR101C, strain arx1, active compounds read low 0.983 | locus YDR137W, strain rgp1, active compounds read low 1.01 | locus YDR150W, strain NUM1, active compounds read low 1.03 | locus YDR159W, strain sac3, active compounds read low 0.993 | locus YDR162C, strain NBP2, active compounds read low 1.04 | locus YDR195W, strain ref2 0.976 | locus YDR297W, strain sur2, active compounds read low 0.989 | locus YDR318W, strain mcm21, active compounds read low 0.982 | locus YDR334W, strain swr1, active compounds read low 0.999 | locus YDR335W, strain msn5, active compounds read low 1.01 | locus YDR388W, active compounds read low 0.991 | locus YDR392W, strain spt3, active compounds read low 1.02 | locus YDR502C, strain sam2, active compounds read low 0.988 | locus YEL003W, strain gim4, active compounds read low 1 | locus YEL037C, strain rad23, active compounds read low 1 | locus YEL061C, strain CIN8 (second series), active compounds read low 1.02 | locus YEL061C, strain CIN8, active compounds read low 1.01 | locus YER015W, strain faa2, active compounds read low 1 | locus YER016W, strain bim1, active compounds read low 0.987 | locus YER110C, active compounds read low 0.996 | locus YER111C, strain swi4, active compounds read low 0.992 | locus YER155C, strain BEM2 (second series), active compounds read low 1 | locus YER155C, strain BEM2, active compounds read low 1.01 | locus YER167W, strain BCK2, active compounds read low 1.02 | locus YFR010W, strain ubp6, active compounds read low 0.999 | locus YGL078C, strain dbp3, active compounds read low 0.994 | locus YGL086W, strain mad1, active compounds read low 1 | locus YGL167C, strain pmr1, active compounds read low 0.997 | locus YGL173C, strain kem1, active compounds read low 0.998 | locus YGL227W, strain vid30, active compounds read low 1.01 | locus YGL240W, strain doc1, active compounds read low 1.02 | locus YGL248W, strain PDE1, active compounds read low 1.02 | locus YGL253W, strain hxk2, active compounds read low 1.02 | locus YGR078C, strain PAC10, active compounds read low 1.02 | locus YGR135W, strain pre9, active compounds read low 0.994 | locus YGR229C, strain SMI1, active compounds read low 1.03 | locus YGR252W, strain gcn5, active compounds read low 0.964 | locus YHR013C, strain ard1, active compounds read low 0.979 | locus YHR027C, strain rpn1, active compounds read low 1.02 | locus YHR030C, strain SLT2, active compounds read low 1.01 and 1.02 | locus YHR079C, strain IRE1 (second series), active compounds read low 0.996 | locus YHR079C, strain IRE1, active compounds read low 1.03 | locus YHR094C, strain hxt1, active compounds read low 0.988 | locus YHR129C, strain ARP1, active compounds read low 1.01 | locus YHR142W, strain chs7, active compounds read low 1.01 | locus YHR200W, strain rpn10, active compounds read low 0.988 | locus YIL066C, strain RNR3, active compounds read low 1.02 | locus YIL073C, strain SPO22, active compounds read low 0.951 | locus YIL125W, strain kgd1, active compounds read low 1 | locus YIR030C, strain dcg1, active compounds read low 0.992 | locus YJL092W, strain hpr5, active compounds read low 1 | locus YJL095W, strain BCK1 (second series), active compounds read low 0.999 | locus YJL095W, strain BCK1, active compounds read low 1.05 and 1.03 | locus YJL115W, strain asf1, active compounds read low 1 | locus YJL129C, strain trk1, active compounds read low 1 | locus YJL134W, strain LCB3, active compounds read low 1.01 | locus YJL154C, strain vps35, active compounds read low 1 | locus YJL164C, strain tpk1, active compounds read low 0.996 | locus YJL166W, strain qcr8, active compounds read low 1.02 | locus YJL168C, strain set2, active compounds read low 0.994 | locus YJL187C, strain SWE1 (second series), active compounds read low 1.02 | locus YJR043C, strain POL32, active compounds read low 1 | locus YJR066W, strain TOR1, active compounds read low 0.997
